Screening results (PubChem)
Rows were chosen to be rich in hits. Some 7.3% of all compounds tested hit in one or more screens of this group.
FLuc counter: firefly luciferase modulation, counter-screen for miR-21 project | 360,000 compounds, 6.9% hits | P08659 | Potency, µM (titrated, usually from 57.5 µM), usual class: inhibitors | purified FLuc, Km substrates, luminescence inhibition; note: nearly all actives have a fitted effect of over 55% in size
Target sequence (P08659 whole entry, looked up): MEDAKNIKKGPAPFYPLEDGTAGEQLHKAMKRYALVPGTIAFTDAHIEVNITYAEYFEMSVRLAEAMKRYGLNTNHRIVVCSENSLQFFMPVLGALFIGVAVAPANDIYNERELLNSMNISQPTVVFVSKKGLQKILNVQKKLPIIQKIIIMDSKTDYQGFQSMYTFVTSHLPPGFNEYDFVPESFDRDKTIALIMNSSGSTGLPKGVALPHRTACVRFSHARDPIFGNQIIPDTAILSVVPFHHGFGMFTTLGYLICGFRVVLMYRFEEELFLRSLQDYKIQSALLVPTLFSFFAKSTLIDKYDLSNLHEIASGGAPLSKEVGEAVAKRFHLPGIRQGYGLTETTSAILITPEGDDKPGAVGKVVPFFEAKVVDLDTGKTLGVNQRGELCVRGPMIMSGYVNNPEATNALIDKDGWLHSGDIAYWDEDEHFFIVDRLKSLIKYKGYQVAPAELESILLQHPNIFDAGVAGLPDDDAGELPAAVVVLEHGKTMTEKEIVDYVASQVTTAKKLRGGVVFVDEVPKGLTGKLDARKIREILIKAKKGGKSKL
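Biochemical qHTS of compounds, final roughly 60 µM downward over six points, against 10 nM purified firefly luciferase using Km concentrations of substrates (10 uM D-luciferin, 10 uM ATP) in Tris acetate pH 7.5 buffer; luminescence output.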
NPC1 promoter act: activates the NPC1 promoter; 320,000 compounds, 2.4% hits; Huh7 NPC1 promoter luciferase reporter, 24 h; Potency, µM (titrated, usually from 9.22 µM), most hits filed as activators; AID 485313; note: nearly all actives have a fitted effect of over 60% in size
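Stably transfected Huh7 (NPC1 promoter→luciferase), 1500 cells/well in Opti-MEM + 10% FBS, 2 h settle, then compound 24 h at 37 °C. Luminescence after 10 min with Amplite reagent.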
Luc counter: counter-screen: inhibitors of Kinase-Glo firefly luciferase; Kinase-Glo luciferase, ATP luminescence, 8 min; Potency, µM (titrated, usually from 38.3 µM), usual class: inhibitors; 200,000 compounds, 0.28% hits; AID 1379; note: nearly all actives have a fitted effect of over 60% in size
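Kinase-Glo luciferase light output from ATP and luciferin was measured with 10 uM ATP, within the enzyme's linear range. Buffer: 50 mM imidazole pH 7.2, 50 mM KCl, 7 mM MgCl2, 0.01% Tween 20, 0.05% BSA; luminescence read after 8 min at ambient temperature.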
Rab9 prom act: activates the Rab9 promoter; Huh7 Rab9 promoter-luciferase reporter, luminescence, 24 h; Potency, µM (top dose mostly 9.22 µM), hits mostly activators; 320,000 compounds, 2.8% hits; note: nearly all actives have a fitted effect of over 60% in size
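Luminescence from Amplite-detected luciferase (10 minutes, ambient) reports Rab9 promoter activation. Before that, stable Rab9-luciferase Huh7 cells (1500/well, reduced-serum OP-MEM I plus 10% FBS) were exposed to compound for 24 hours at 37C.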
ELG1 genotox: induces genotoxicity in HEK293T cells with luciferase-tagged ELG1; 330,000 compounds, 1.3% hits; Potency, µM (series often up to 46 µM), usual class: activators; HEK293T ELG1-luciferase reporter, luminescence, 16 h; note: nearly all actives have a fitted effect of over 60% in size
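Screening used a luciferase reporter fused to human ELG1 in HEK293T cells. Luminescence was read on a CCD plate imager after 16 hr exposure and 30 min ONE-Glo incubation.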
SMN2 splice up: increases expression of the SMN2 splice variant. 210,000 compounds, 2.8% hits. AID 1458. HEK293 SMN2-luciferase splicing reporter, luminescence, 30-36 h. Potency, µM (highest dose often 46.1 µM), hits mostly activators; note: nearly all actives have a fitted effect of over 55% in size
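HEK293 cells carry an SMN2 […]–luciferase reporter in which exon 7 inclusion puts luciferase in frame. Cells were plated 10-12 h before compound addition, then incubated 30-36 h at 37C. ONE-Glo luminescence was read; sodium butyrate at 4.5 mM final served as control.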
A number is an active result; – = inactive; ? = inconclusive; · = no result shown; [ ] = another dose, or the depositor's remark. Calls come from the whole dose curve; as a rule, active = well fitted curve in the direction sought with a large enough effect; inconclusive = small, poorly fitted or top-dose-only effect, or another doubt; inactive = no such curve, though single readings can be large; an effect the other way counts as inactive or inconclusive.

SMILES	FLuc counter	NPC1 promoter act	Luc counter	Rab9 prom act	ELG1 genotox	SMN2 splice up
O=C(CCc1ccccc1)Nc1nc2c(F)cc(F)cc2s1	17µM	?	·	–	–	·
O=C(Nc1ccccc1)c1cccc(=O)o1	–	–	·	–	–	·
O=C(Nc1ccc(F)cc1F)c1cc2nc3c(c(C(F)(F)F)n2n1)CCCC3	0.601µM	1.12µM	–	0.562µM	?	–
CC(C)OC(=O)[C@@H]1CC[C@H](C)[C@@H](CCCC=O)O1	·	·	–	·	·	–
CCc1ccc(CNC(=O)CSc2cc(=O)n(C)c3ccc(Cl)cc23)cc1	–	·	·	·	·	–
Cc1ccsc1/C=N/Nc1nc2ccccc2s1	1.7µM	3.5µM	?	1.8µM	1.5µM	1µM
O=c1[nH]cnc2cc(Cl)ccc12	–	–	–	–	–	–
COc1ccc(NC(=O)Nc2ccc3c(c2)CCC3)cc1OC	–	–	–	–	–	–
COc1ccccc1-c1sc2cc3c(cc2c1C#CC1(O)CCCCC1)OCO3	–	–	·	–	–	·
C[C@@H](CCc1ccc(O)cc1)NCCc1ccc(O)c(O)c1	·	·	–	·	·	–
Cc1cc(=O)n2nc(-c3ccc(C(F)(F)F)cc3)sc2n1	?	?	–	?	3.98µM	11.2µM
Cn1c(N)c(C(=O)Nc2ccc3ccccc3c2)sc1=S	?	1.8µM	–	2.2µM	?	?
Cc1ccc(C)c(N2CCN(Cc3csc(C)c3)CC2)c1	–	·	·	·	·	·
CC1CC(C)CN(C(=S)SCc2nc(N)nc(Nc3ccccc3)n2)C1 (stereo not given)	–	–	·	–	–	·
c1ccc(Nc2cccc(Nc3ccccc3)c2)cc1	15µM	–	–	–	?	–
Cc1c(Cl)cccc1NC(=O)CSc1nc(=O)n(Cc2cccnc2)c2c1CCC2	–	·	·	·	·	·
O=C(NCc1nc2ccccc2[nH]1)c1cccc(Cl)c1	–	·	·	·	·	–
COc1ccc(NC(=O)c2sc(=S)[nH]c2N)cc1	17µM	–	–	–	–	?
CCOC(=O)c1c(C)c(C(=O)NCCc2ccc(OC)cc2)c(C)n1C	–	·	·	·	·	–
CCOc1ccc(CN(CCc2ccc3c(c2)OCO3)Cc2cc(OC)cc(OC)c2)cc1	–	·	·	·	·	–
Cc1ccc2nc(-c3ccccc3C)oc(=O)c2c1	6µM	–	·	–	–	·
Cc1nn(C)cc1/C=N/NC(=S)Nc1ccccc1	5.4µM	?	–	2µM	–	–
Cc1ccc(Nc2nc(N)nc(CSc3ncccn3)n2)cc1	12µM	2.2µM	–	2µM	?	13µM
COc1ccccc1CNC(=O)c1ccc(-c2nc(CN3CCc4ccccc43)c(C)o2)cc1	–	·	·	·	·	·
CC(C)Oc1ccc(CNC(=O)C(C)n2ccc3cc(S(=O)(=O)N4CCCCCC4)ccc32)cc1 (stereo not given)	–	·	·	·	·	·
SMILES	FLuc counter	NPC1 promoter act	Luc counter	Rab9 prom act	ELG1 genotox	SMN2 splice up
CCCS(=O)(=O)c1nc(S(=O)(=O)c2ccc(C)cc2)c(N(C)Cc2ccccc2)s1	–	·	·	·	·	–
O=C(CSc1ccc2ccccc2n1)c1ccc2c(c1)OCO2	?	–	–	–	21µM	–
CCOC(=O)Nc1cccc(C(=O)O)c1	–	?	–	?	–	12.6µM
O=C(NCCCl)Nc1ccccc1OCCOc1ccccc1NC(=O)NCCCl	–	–	·	–	–	·
N[C@@H]1CCN(O)C1=O	·	·	–	·	·	·
CCOC(=O)Cc1csc(NC(=O)c2cc3ccccc3o2)n1	11µM	?	?	?	–	–
COc1ccc(CNC(=O)Nc2cccc(Cl)c2)cc1	?	2.5µM	·	?	?	·
COC(c1ccccc1)c1nnc(CCC(=O)N(C)Cc2cccc(-n3cccn3)c2)o1 (stereo not given)	15.1µM	–	–	?	?	·
Cc1ccc(/C(N)=N/OC(=O)c2ccc3c(c2)OCO3)cc1	2.1µM	3.2µM	–	2.8µM	?	13µM
O=C(COC(=O)c1cccnc1)c1ccc(Cl)c(Cl)c1	16.9µM	–	–	–	–	–
CCOC(=O)c1ccc(NC(=O)CSc2nnc(NC(=O)c3ccc(S(=O)(=O)N4CCOCC4)cc3)s2)cc1	1.7µM	–	–	–	–	?
CC(=O)c1cnc2c(-c3ccc(Cl)cc3)cnn2c1C	?	–	–	?	?	13µM
COc1cc(/C=C/c2nc3ccccc3s2)cc(OC)c1O	19µM	–	–	?	18µM	–
COc1cccc2c1CCC1=CC(=O)CC[C@@]12C	·	·	–	·	·	–
C=CCc1c(C)nc2cc(-c3ccc(C)cc3)[nH]n2c1=O	3.01µM	1.58µM	·	?	1.83µM	·
N#Cc1ccccc1COc1ccc(/C=C/C(=O)O)cc1	2.4µM	–	–	–	–	–
Cc1c(CC(=O)O)c(=O)oc2c(C)c3occ(-c4ccccc4)c3cc12	–	–	·	–	–	·
CN(Cc1ccccc1)C(=O)CSc1nc(-c2ccc(F)cc2)cc(C(F)(F)F)n1	–	·	·	·	·	–
Cc1cc(N2CC(C(=O)Nc3nccs3)CC2=O)ccc1C(C)C (stereo not given)	10.7µM	–	·	–	–	·
COc1cc(C(=O)Nc2cccc(-c3nnc(-c4ccco4)o3)c2)ccc1OC(C)=O	15µM	–	–	–	–	–
Cc1nc2sc(C)c(C)n2c(=O)c1S(=O)(=O)N1CCN(c2ccccc2F)CC1	–	·	·	·	·	·
Cc1cc(C(=O)COC(=O)CN(C)S(=O)(=O)c2ccc(Cl)cc2)c(C)n1CC1CCCO1 (stereo not given)	19µM	–	–	–	–	–
COc1cc(/C=N/NC(=O)c2ccc3c(c2)OCO3)ccc1O	16.9µM	–	·	–	?	·
CCCCn1c(N)c(N(CC(C)C)C(=O)CCS(=O)(=O)c2ccc(C)cc2)c(=O)[nH]c1=O	–	–	·	–	–	·
Cc1cc(C(=O)N/N=C/c2cn(C)nc2C)c2ccccc2n1	–	–	·	–	–	·
SMILES	FLuc counter	NPC1 promoter act	Luc counter	Rab9 prom act	ELG1 genotox	SMN2 splice up
COc1ccc(/C=N/NC(=O)c2ccccc2O)cc1Cn1nnc2ccccc21	21µM	–	·	–	–	·
CC(C)C(=O)Nc1nnc(SCc2cc(=O)n3ccccc3n2)s1	–	·	·	·	·	·
C=CC[C@@](C(C)=O)(C(=O)OC)C(NC(=O)OC)c1ccccc1 (stereo not given in full)	·	·	–	·	·	–
COc1ccc(C)cc1NC(=O)c1ccc2nc(Cc3ccccc3)oc2c1	–	·	·	·	·	·
Cc1ccc(NC(=O)c2sccc2C)cc1S(=O)(=O)N(C)C	19µM	–	–	–	–	–
O=C(Nc1nc2cc3c(cc2s1)OCCO3)C1=COCCO1	0.054µM	–	·	–	?	·
Cc1ccc(C)c(S(=O)(=O)NC(C)C(=O)Nc2ccc(-c3nc4ccccc4s3)cc2)c1 (stereo not given)	7.57µM	3.55µM	–	3.16µM	?	–
CCOc1ccc(C(=O)Nc2ncccc2Cl)cc1	15µM	?	–	?	?	·
CCn1c2ccccc2c2cc(CN3CCN(Cc4ccccc4Cl)CC3)ccc21	–	·	·	·	·	–
C#CCOC(=O)[C@H](N)CC(N)=O	·	·	–[7.66 µM]	·	·	–[9.22 µM]
